# Inconclusive results are not listed. Active and inactive are the calls of the source. Rule for the calls, unless noted: active = hit-call score of the fitted dose curve at least 0.9, where 1 is the maximum; inconclusive = response in the unintended direction; inactive = score below 0.9.
# Columns and labels:
# [1] = read-out: Cytochrome P450 2B6 (Homo sapiens) (UniProt P20813); test: CLD_CYP2B6_6hr: CellzDirect (CLD) Gene Expression Assay for xenobiotic metabolism (CYP2B6) at 6 hours (AID 2283677);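 note: actives raise CYP2B6 transcript above DMSO baseline so AC50 marks an inducer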
# Method in brief: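 Primary human hepatocytes dosed with chemicals at multiple concentrations, vehicle 0.2% DMSO; CYP2B6 mRNA induction measured 6 h after dosing by quantitative nuclease protection assay with chemiluminescence, gain of signal fitted relative to DMSO.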
# [2] = CCTE_Padilla_ZF_144hpf_TERATOSCORE: (Legacy) CCTE's 144 Hour Post-fertilization zebrafish Assay Teratoscore, Padilla Lab (AID 2283679; active = hit-call score of the fitted dose curve at least 0.9, where 1 is the maximum; inactive = score below 0.9;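 for AC50: zebrafish embryos with chorions exposed by immersion from 6-8 hpf to 5 dpf with daily renewal; teratogenicity score from eye scoring of death hatching and malformations at 144 hpf; higher score means more developmental defects relative to DMSO baseline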)
# Method in brief: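 Larvae scored by eye at 144 hpf for death, hatching and malformations after a day in clean Hanks'. Before that, daily-renewed exposure at 80 uM (0.4% DMSO, 26C) from roughly 6-8 hpf through 5 dpf, 4 embryos per chemical.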
# [3] = read-out: Cytochrome P450 3A4 (Homo sapiens) (UniProt P08684); test: CLD_CYP3A4_6hr: CellzDirect (CLD) Gene Expression Assay for xenobiotic metabolism (CYP3A4) at 6 hours (AID 2283680)
# Method in brief: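 Primary human hepatocytes (two donor preparations) dosed; CYP3A4 mRNA harvested at 6 h and quantified by qNPA chemiluminescence. Gain of signal fitted against 0.2% DMSO vehicle; cytotoxicity flagged by phase-contrast morphology.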
# [4] = read-out: xenobiotic metabolism (CYP1A2), CYP1A2 (gene 1544); test: CLD_CYP1A2_24hr: CellzDirect (CLD) Gene Expression Assay for xenobiotic metabolism (CYP1A2) at 24 hours (AID 2283683)
# Method in brief: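 Primary human hepatocytes from two donor preparations dosed daily with multiple concentrations of chemical, 0.2% DMSO vehicle. CYP1A2 mRNA at 24 h quantified by qNPA chemiluminescence; gain of signal analyzed relative to DMSO. Cytotoxicity flagged by phase-contrast morphology.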
# [5] = read-out: ABC Transporter (ABCB1), ABCB1 (gene 5243); test: CLD_ABCB1_24hr: CellzDirect (CLD) Gene Expression Assay for ABC Transporter (ABCB1) at 24 hours (AID 2283684);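 for AC50: potency for increase in ABCB1 mRNA relative to DMSO vehicle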
# Method in brief: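 Primary human hepatocytes, two donor preparations, dosed daily with fresh solutions; vehicle 0.2% DMSO; harvested at 24 h. ABCB1 mRNA measured by quantitative nuclease protection assay (chemiluminescence); morphology-based cytotoxicity annotated.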
# [6] = read-out: Broad substrate specificity ATP-binding cassette transporter ABCG2 (Homo sapiens) (UniProt Q9UNQ0); test: CLD_ABCG2_24hr: CellzDirect (CLD) Gene Expression Assay for ABC Transporter (ABCG2) at 24 hours (AID 2283685)
# Method in brief: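 Primary human hepatocytes were dosed daily with ToxCast chemicals at multiple concentrations (vehicle 0.2% DMSO). ABCG2 mRNA was measured at 24 h by qNPA chemiluminescence; induction was scored as gain of signal versus DMSO.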
# [7] = read-out: Cytochrome P450 2B6 (Homo sapiens) (UniProt P20813); test: CLD_CYP2B6_24hr: CellzDirect (CLD) Gene Expression Assay for xenobiotic metabolism (CYP2B6) at 24 hours (AID 2283686)
# Method in brief: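 Primary human hepatocytes dosed daily for two days with fresh solutions, harvested at 24 hours; mRNA induction quantified by qNPA chemiluminescence, gain of signal vs 0.2% DMSO vehicle. Cytotoxicity annotated from phase-contrast morphology.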
# [8] = read-out: Cytochrome P450 3A4 (Homo sapiens) (UniProt P08684); test: CLD_CYP3A4_24hr: CellzDirect (CLD) Gene Expression Assay for xenobiotic metabolism (CYP3A4) at 24 hours (AID 2283689)
# Method in brief: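 Primary human hepatocytes from two donors dosed daily with fresh compound for two days, 0.2% DMSO vehicle. CYP3A4 mRNA at 24 hr by qNPA chemiluminescence; gain-of-signal fit versus DMSO, cytotoxicity flagged by morphology.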
# [9] = read-out: organic anion transporter (SLCO1B1), SLCO1B1 (gene 10599); test: CLD_SLCO1B1_24hr: CellzDirect (CLD) Gene Expression Assay for organic anion transporter (SLCO1B1) at 24 hours (AID 2283690)
# Method in brief: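 Primary human hepatocytes (two donor preparations) dosed daily for two days with chemicals at multiple concentrations, 0.2% DMSO vehicle. SLCO1B1 mRNA at 24 h measured by qNPA chemiluminescence; induction fitted relative to DMSO.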
# [10] = read-out: sulfotransferase (SULT2A), SULT2A1 (gene 6822); test: CLD_SULT2A_24hr: CellzDirect (CLD) Gene Expression Assay for sulfotransferase (SULT2A) at 24 hours (AID 2283694);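 for AC50: potency for increased SULT2A1 mRNA level as induction over DMSO baseline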
# Method in brief: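 Primary human hepatocytes from two donor preparations were dosed daily with fresh solutions, vehicle 0.2% DMSO. At 24 h, lysates went to quantitative nuclease protection (qNPA) with S1 digestion and chemiluminescent readout. Cytotoxicity was annotated from phase-contrast morphology.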
# [11] = CLD_ACTIN_6hr: CellzDirect (CLD) Gene Expression Assay for Baseline Control (Actin) at 6 hours (AID 2283676);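 note: active means increased actin mRNA relative to DMSO vehicle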
# Method in brief: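 Primary human hepatocytes dosed with fresh chemical solutions (vehicle 0.2% DMSO), harvested at 6 h. Actin mRNA quantified by quantitative nuclease protection assay with chemiluminescent read-out, as background control relative to DMSO.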
# [12] = read-out: Glyceraldehyde-3-phosphate dehydrogenase (Homo sapiens) (UniProt P04406); test: CLD_GAPDH_6hr: CellzDirect (CLD) Gene Expression Assay for Baseline Control (Glyceraldehyde 3-phosphate dehydrogenase) at 6 hours (AID 2283681);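 note: active means increased signal relative to DMSO vehicle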
# Method in brief: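 Primary human hepatocytes from two donor preparations, dosed at multiple concentrations with 0.2% DMSO vehicle; GAPDH mRNA measured 6 h after dosing by chemiluminescent quantitative nuclease protection assay (qNPA) on denatured lysates. Serves as background control; cytotoxicity annotated by morphology.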
# [13] = read-out: Cytochrome P450 2C19 (Homo sapiens) (UniProt P33261); test: CLD_CYP2C19_24hr: CellzDirect (CLD) Gene Expression Assay for xenobiotic metabolism (CYP2C19) at 24 hours (AID 2283687);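 note: activity means mRNA induction above DMSO vehicle baseline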
# Method in brief: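 Primary human hepatocytes (two donor preparations) dosed daily with fresh test chemical in 0.2% DMSO vehicle; CYP2C19 mRNA induction measured at 24 h by quantitative nuclease protection assay with chemiluminescence, fitted for gain of signal versus DMSO.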
# [14] = read-out: alkyl and aryl transferase (GSTA2), GSTA2 (gene 2939); test: CLD_GSTA2_24hr: CellzDirect (CLD) Gene Expression Assay for alkyl and aryl transferase (GSTA2) at 24 hours (AID 2283693)
# Method in brief: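 Primary human hepatocytes (two donor preparations) dosed daily for two days with chemicals at multiple concentrations (vehicle 0.2% DMSO); GSTA2 mRNA at 24 h measured by qNPA chemiluminescence, gain-of-signal versus DMSO.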
# [15] = read-out: Cytochrome P450 2C19 (Homo sapiens) (UniProt P33261); test: CLD_CYP2C19_6hr: CellzDirect (CLD) Gene Expression Assay for xenobiotic metabolism (CYP2C19) at 6 hours (AID 2283678)
# Method in brief: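 Primary human hepatocytes from two donor preparations were dosed daily, with 0.2% DMSO as vehicle, and harvested 6 h after dosing. CYP2C19 mRNA induction was measured by qNPA chemiluminescence and fitted as gain of signal against DMSO.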
# [16] = read-out: Glyceraldehyde-3-phosphate dehydrogenase (Homo sapiens) (UniProt P04406); test: CLD_GAPDH_24hr: CellzDirect (CLD) Gene Expression Assay for Baseline Control (Glyceraldehyde 3-phosphate dehydrogenase) at 24 hours (AID 2283692)
# Method in brief: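 Primary human hepatocytes (two donor preparations) dosed daily for two days, 0.2% DMSO vehicle; GAPDH mRNA measured at 24 h by qNPA chemiluminescence as a background control, gain-of-signal fitted against DMSO.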
# [17] = read-out: ABC Transporter (ABCB1), ABCB1 (gene 5243); test: CLD_ABCB1_48hr: CellzDirect (CLD) Gene Expression Assay for ABC Transporter (ABCB1) at 48 hours (AID 2283695)
# Method in brief: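 Primary human hepatocytes from two donor preparations dosed daily on two consecutive days with 0.2% DMSO vehicle. Harvest at 48 h. ABCB1 mRNA quantified by qNPA with chemiluminescence and fitted for gain of signal versus DMSO.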
# Broad substrate specificity ATP-binding cassette transporter ABCG2 (Homo sapiens), sequence (Q9UNQ0 whole entry, looked up): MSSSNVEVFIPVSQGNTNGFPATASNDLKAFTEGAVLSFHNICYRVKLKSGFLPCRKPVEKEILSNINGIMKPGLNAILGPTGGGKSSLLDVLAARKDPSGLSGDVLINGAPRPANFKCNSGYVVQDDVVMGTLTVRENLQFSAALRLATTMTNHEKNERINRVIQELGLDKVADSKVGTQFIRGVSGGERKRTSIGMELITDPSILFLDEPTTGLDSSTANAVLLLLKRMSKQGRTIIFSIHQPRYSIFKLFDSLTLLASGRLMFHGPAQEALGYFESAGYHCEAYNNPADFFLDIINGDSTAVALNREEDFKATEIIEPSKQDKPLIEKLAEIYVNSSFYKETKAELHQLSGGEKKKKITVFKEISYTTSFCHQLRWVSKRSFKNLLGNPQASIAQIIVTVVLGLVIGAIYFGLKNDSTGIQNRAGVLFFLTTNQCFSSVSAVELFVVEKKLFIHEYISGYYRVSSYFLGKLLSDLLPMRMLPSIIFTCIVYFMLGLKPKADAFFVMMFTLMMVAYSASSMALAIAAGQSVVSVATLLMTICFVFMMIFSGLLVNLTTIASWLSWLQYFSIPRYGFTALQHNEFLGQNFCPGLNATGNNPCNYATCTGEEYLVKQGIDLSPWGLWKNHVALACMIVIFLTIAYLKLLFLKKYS
# Cytochrome P450 3A4 (Homo sapiens), sequence (P08684 whole entry, looked up): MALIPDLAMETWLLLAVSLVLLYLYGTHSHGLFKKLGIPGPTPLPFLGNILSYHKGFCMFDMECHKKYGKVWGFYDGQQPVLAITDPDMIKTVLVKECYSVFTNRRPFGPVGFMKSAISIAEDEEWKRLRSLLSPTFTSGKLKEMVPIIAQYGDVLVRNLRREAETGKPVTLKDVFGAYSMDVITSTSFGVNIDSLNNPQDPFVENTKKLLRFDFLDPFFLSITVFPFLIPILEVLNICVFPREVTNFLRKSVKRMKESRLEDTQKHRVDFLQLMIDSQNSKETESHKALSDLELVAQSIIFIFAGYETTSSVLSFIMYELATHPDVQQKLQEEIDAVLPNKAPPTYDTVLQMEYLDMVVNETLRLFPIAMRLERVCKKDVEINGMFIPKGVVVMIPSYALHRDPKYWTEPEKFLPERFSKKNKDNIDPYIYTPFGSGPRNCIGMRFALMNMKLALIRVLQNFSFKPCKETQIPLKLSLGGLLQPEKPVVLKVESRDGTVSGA
# Cytochrome P450 2C19 (Homo sapiens), sequence (P33261 whole entry, looked up): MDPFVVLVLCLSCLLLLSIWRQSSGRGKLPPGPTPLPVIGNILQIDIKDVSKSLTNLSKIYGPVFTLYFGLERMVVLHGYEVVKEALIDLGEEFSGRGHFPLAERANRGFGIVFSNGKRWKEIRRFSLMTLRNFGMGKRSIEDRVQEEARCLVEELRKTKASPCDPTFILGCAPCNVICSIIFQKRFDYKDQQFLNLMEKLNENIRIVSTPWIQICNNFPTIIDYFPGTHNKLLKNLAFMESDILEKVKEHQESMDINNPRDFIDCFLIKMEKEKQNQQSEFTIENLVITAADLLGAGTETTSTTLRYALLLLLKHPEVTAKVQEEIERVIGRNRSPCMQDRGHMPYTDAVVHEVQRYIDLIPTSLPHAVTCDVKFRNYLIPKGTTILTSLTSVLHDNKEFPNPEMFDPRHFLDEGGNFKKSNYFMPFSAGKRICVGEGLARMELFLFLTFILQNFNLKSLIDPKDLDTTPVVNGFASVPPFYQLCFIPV
# Glyceraldehyde-3-phosphate dehydrogenase (Homo sapiens), sequence (P04406 whole entry, looked up): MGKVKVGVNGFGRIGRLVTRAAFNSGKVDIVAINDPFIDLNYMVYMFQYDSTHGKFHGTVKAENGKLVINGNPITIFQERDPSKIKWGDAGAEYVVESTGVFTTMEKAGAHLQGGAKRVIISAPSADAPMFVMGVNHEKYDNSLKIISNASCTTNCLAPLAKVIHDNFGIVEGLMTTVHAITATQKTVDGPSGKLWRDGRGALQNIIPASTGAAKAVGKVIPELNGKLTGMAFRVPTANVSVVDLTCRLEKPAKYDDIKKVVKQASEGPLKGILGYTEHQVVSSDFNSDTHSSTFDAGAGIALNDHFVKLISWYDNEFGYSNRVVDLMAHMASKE
smiles,measurement,setting,value
CC(COc1ccc(Oc2ccccc2)cc1)Oc1ccccn1 (stereo not given),AC50,[1],3.97 µM (active)
same,AC50,[2],47.6 µM (active)
same,AC50,[3],20 µM (active)
same,outcome,[4],inactive
same,outcome,[5],inactive
same,outcome,[6],inactive
same,AC50,[7],3.97 µM (active)
same,AC50,[8],4.68 µM (active)
same,outcome,[9],inactive
same,outcome,[10],inactive
CC(C)[C@H](C(=O)O[C@H](C#N)c1cccc(Oc2ccccc2)c1)c1ccc(Cl)cc1,outcome,[11],inactive
same,AC50,[1],3.42 µM (active)
same,AC50,[2],0.166 µM (active)
same,outcome,[3],inactive
same,outcome,[12],inactive
same,outcome,[4],inactive
same,outcome,[5],inactive
same,outcome,[7],inactive
same,outcome,[13],inactive
same,outcome,[8],inactive
same,outcome,[9],inactive
same,outcome,[14],inactive
same,outcome,[10],inactive
CCCSP(=O)(OCC)Oc1ccc(Br)cc1Cl (stereo not given),AC50,[1],3.75 µM (active)
same,AC50,[2],8.79 µM (active)
same,AC50,[4],4.13 µM (active)
same,outcome,[5],inactive
same,outcome,[6],inactive
same,AC50,[7],6.22 µM (active)
same,outcome,[13],inactive
same,AC50,[8],20 µM (active)
same,outcome,[9],inactive
CCC(CC)Nc1c([N+](=O)[O-])cc(C)c(C)c1[N+](=O)[O-],AC50,[1],3.47 µM (active)
same,AC50,[2],24.2 µM (active)
same,outcome,[12],inactive
same,AC50,[4],33.4 µM (active)
same,AC50,[7],11.4 µM (active)
same,outcome,[13],inactive
same,outcome,[10],inactive
CC(Oc1cccc(Cl)c1)C(=O)O (stereo not given),outcome,[11],inactive
same,outcome,[15],inactive
same,outcome,[2],inactive
same,outcome,[12],inactive
same,outcome,[4],inactive
same,outcome,[5],inactive
same,outcome,[16],inactive
same,outcome,[10],inactive
C[Si](Cn1cncn1)(c1ccc(F)cc1)c1ccc(F)cc1,outcome,[11],inactive
same,AC50,[1],32.4 µM (active)
same,AC50,[2],9.34 µM (active)
same,outcome,[12],inactive
same,AC50,[4],1.89 µM (active)
same,AC50,[5],4.51 µM (active)
same,outcome,[6],inactive
same,AC50,[7],0.179 µM (active)
same,AC50,[8],1.89 µM (active)
same,AC50,[10],20 µM (active)
CCc1cccc(C)c1N(C(=O)CCl)C(C)COC (stereo not given),outcome,[11],inactive
same,AC50,[1],0.596 µM (active)
same,AC50,[2],50.9 µM (active)
same,outcome,[12],inactive
same,AC50,[4],3.97 µM (active)
same,outcome,[5],inactive
same,AC50,[7],1.61 µM (active)
same,outcome,[13],inactive
same,AC50,[8],8.71 µM (active)
same,outcome,[10],inactive
COP(=O)(NC(C)=O)SC (stereo not given),outcome,[11],inactive
same,outcome,[15],inactive
same,outcome,[2],inactive
same,outcome,[12],inactive
same,outcome,[4],inactive
same,outcome,[5],inactive
same,outcome,[7],inactive
same,outcome,[8],inactive
same,outcome,[9],inactive
same,outcome,[16],inactive
same,outcome,[17],inactive
CNC(=O)Oc1cccc2c1OC(C)(C)O2,AC50,[1],2.74 µM (active)
same,AC50,[2],50.1 µM (active)
same,AC50,[4],20 µM (active)
same,outcome,[5],inactive
same,AC50,[7],20 µM (active)
same,outcome,[13],inactive
same,AC50,[8],20 µM (active)
same,outcome,[9],inactive
CN1COCN(Cc2cnc(Cl)s2)C1=N[N+](=O)[O-],outcome,[11],inactive
same,outcome,[15],inactive
same,outcome,[2],inactive
same,outcome,[4],inactive
same,outcome,[7],inactive
same,outcome,[13],inactive
same,outcome,[8],inactive
same,outcome,[9],inactive
same,outcome,[10],inactive

# Reference: PubChem BioAssay (EPA / NIEHS)
